# Assay outcomes from PubChem BioAssay.
# This is a sample that favours compounds with a hit; in the whole collection about 11% have one here.
# IMPase inh: membrane-permeable compound that blocks inositol monophosphatase; P97697; CHO-M1 cells, IP1 accumulation, HTRF TR-FRET ratio; inhibition (IP1 accumulation), % at 46.1 µM; 120,000 tested, under 10 active; AID 901; active means well fitted curve in the direction sought with a large enough effect in the signal ratio, not every such curve was filed as active; inconclusive means small, poorly fitted or top-dose-only effect, or a change in a side signal; inactive means no such curve, though single readings can be large or run the other way; the % refers to the signal ratio;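 further: cells stimulated with carbachol in lithium chloride buffer; higher means more IMPase inhibition seen as more IP1 and lower FRET ratio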
# Target sequence (P97697 whole entry, looked up): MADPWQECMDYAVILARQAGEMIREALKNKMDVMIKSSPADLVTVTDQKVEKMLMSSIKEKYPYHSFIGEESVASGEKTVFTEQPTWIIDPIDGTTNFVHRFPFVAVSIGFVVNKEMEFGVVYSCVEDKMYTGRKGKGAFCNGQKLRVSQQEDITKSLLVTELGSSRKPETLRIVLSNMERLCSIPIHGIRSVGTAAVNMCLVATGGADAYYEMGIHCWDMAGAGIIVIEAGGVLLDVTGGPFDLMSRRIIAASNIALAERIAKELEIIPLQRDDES
#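 CHO-M1 cells (CHO stably expressing M1 receptor), compound up to 46 uM final, stimulated with carbachol (50 uM as added) in buffer with 50mM LiCl, pH 7.4, 30 min at 37C. Cytosolic IP1 read by TR-FRET; AC50 from Hill fits.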
# IMPase Li cell: IMPase inhibition in cells with lithium potentiation; CHO-M1 cells, IP1 TR-FRET (IP-One), carbachol + lithium; Potency, µM (top dose mostly 59.4 µM), usual class: inhibitors; 210,000 tested, 0.35% active; AID 1457;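 further: IP1 builds up when IMPase is blocked and the TR-FRET signal falls; nearly all actives have a fitted effect of over 50% in size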
#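 Readout is a homogeneous TR-FRET IP1 immunoassay (Ex 320, Em 665 and 620), where raised cytosolic IP1 lowers signal. Cells were CHO-M1 treated 30 min at 37C with test compounds plus a little lithium; AC50 values came from Hill-equation fitting.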
# PNC inhibitor: inhibitors of perinucleolar compartment assembly; activity change (PNC), negative = inhibition, % at 10 µM; AID 2417; 140,000 tested, 3.1% active; PC3M PTB-GFP, PNC prevalence imaging, 16 h; active compounds read low;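 active means readout at or below -70, meaning at least 70% loss of cells showing the perinucleolar compartment, a nuclear body marking cancer cells; inconclusive means readout between -30 and a set limit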
#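 Read-out is percentage of cells bearing a perinucleolar compartment, from automated 20x imaging of fixed, Hoechst-stained PC3M PTB-GFP cells. Cells were seeded 4 h, then exposed 16 h to compound (23 nl of library stock) in duplicate plates.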
# ALDH1A1 inh: blocks purified human ALDH1A1 activity; P00352; Purified ALDH1A1, NADH fluorescence, propionaldehyde substrate; Potency, µM (series often up to 75.3 µM), actives largely listed as inhibitors; 220,000 tested, 7.3% active; AID 1030; active means well fitted inhibition curve with a large enough effect, not every such curve was filed as active; inconclusive means small, poorly fitted or top-dose-only effect, or another doubt; inactive means no such curve, though single readings can be large or run the other way
# HPGD inh: inhibitors of human 15-hydroxyprostaglandin dehydrogenase (HPGD); purified HPGD, NADH fluorescence kinetic, PGE2 substrate; Potency, µM, hits mostly inhibitors; 150,000 tested, 4.3% active; AID 894; active means well fitted inhibition curve with a large enough effect, not every such curve was filed as active; inconclusive means small, poorly fitted or top-dose-only effect, or another doubt; inactive means no such curve, though single readings can be large or run the other way
# Target sequence (P15428 whole entry, looked up): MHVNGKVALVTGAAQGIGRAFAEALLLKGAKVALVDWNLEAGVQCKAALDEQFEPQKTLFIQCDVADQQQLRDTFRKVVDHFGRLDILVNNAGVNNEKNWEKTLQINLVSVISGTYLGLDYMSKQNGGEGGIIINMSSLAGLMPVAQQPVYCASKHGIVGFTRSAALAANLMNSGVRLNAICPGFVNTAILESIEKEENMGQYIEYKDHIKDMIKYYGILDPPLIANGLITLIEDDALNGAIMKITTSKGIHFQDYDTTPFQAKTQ
#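 NADH formation kinetics: reaction with 30 uM PGE2 and 1 mM NAD+ (final), 20 nM enzyme, Tris-HCl pH 8 with Tween 20, after 15 min compound preincubation at room temperature. Fluorescence change, last versus first of five reads.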
# ALOX12 inhib: inhibitors of human 12-lipoxygenase (ALOX12) | P18054 | purified 12-hLO, xylenol orange hydroperoxide absorbance | Potency, µM (top dose mostly 57.1 µM), actives largely listed as inhibitors | 150,000 tested, 0.12% active; further: nearly all actives have a fitted effect of over 55% in size
#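 Hydroperoxide formation by human 12-lipoxygenase from 40 uM arachidonic acid was followed colorimetrically via ferric-xylenol orange complex, using the 573/405 nm absorbance ratio. Enzyme concentration was 150 nM, with 30 min reaction at room temperature.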
# A number is an active result; - = inactive; ? = inconclusive; . = not tested or not shown; [ ] = remark or other dose. Unless noted, the call rests on the fitted dose curve; in most records, active means well fitted curve in the direction sought with a large enough effect; inconclusive means small, poorly fitted or top-dose-only effect, or another doubt; inactive means no such curve, though single readings can be large; an effect the other way counts as inactive or inconclusive.
SMILES,IMPase inh,IMPase Li cell,PNC inhibitor,ALDH1A1 inh,HPGD inh,ALOX12 inhib
O=C(NC1CCCC1)c1csc2c1CCCC2,-,-,-,?,16µM,-
CC1(C)Oc2ccc(C#N)cc2[C@@H](OC2=CC(=O)CC2)[C@@H]1O,.,-,.,-,.,.
O=C1c2ccccc2NC(c2ccc(-c3ccc(Br)cc3)o2)N1O (stereo unspecified),-,-,-,-,-,?
Cc1ccc(-c2nn(CC(=O)Nc3cccc(C(F)(F)F)c3)c(=O)c3ccccc23)cc1,-,.,.,.,.,.
N#C/C(=C\c1ccc(O)c([N+](=O)[O-])c1)C(=O)NCc1ccccc1,.,-,.,-,.,.
CCN(CC)C(=O)c1cccc(C)c1,.,-,.,-,25µM,-
COc1ccc2c(C)cc(SCc3c(C)noc3C)nc2c1,-,-,-111,?,?,-
Cc1cc([N+](=O)[O-])cc2c1NC(=O)C2(O)N1CCCCCC1 (stereo unspecified),-,-,-,22µM,-,-
Cc1c(Cl)cccc1NC(=S)NCCC(C)C,-,-,?,-,-,-
CC(C)c1nnc(NC(=O)c2sc3ccccc3c2Cl)s1,-,-,-,?,-,-
O=C(COc1ccc([N+](=O)[O-])cc1)N/N=C/c1cc([N+](=O)[O-])ccc1N1CCOCC1,-,-,-,3.55µM,-,-
O=C(CCN1C(=O)c2ccccc2C1=O)NC(=S)Nc1ccccc1Cl,.,-,-,22.4µM,-,-
COc1ccc(N2CCN(C(=O)c3ccc(NS(=O)(=O)c4ccccc4)cc3)CC2)cc1,-,-,-,-,-,-
CCOc1ccc(CC(=O)Nc2sc(Cc3ccccc3)c(C)c2C(N)=O)cc1OCC,-,-,-,?,-,-
Cc1ccc(-c2cc(C(=O)NCc3cnn(C)c3C)c3cc(Br)ccc3n2)cc1,?,?,-,-,-,-
CC(=O)OCC(=O)NCc1ccc2c(c1)OCO2,-,-,?,-,20µM,-
S=c1[nH]nc(-c2ccccn2)n1/N=C/c1cccc(Cl)c1,.,-,.,?,.,.
CC(=O)NC(=S)Nc1ccc(N2CCOCC2)c(S(=O)(=O)Nc2cc(Cl)ccc2Cl)c1,.,-,.,0.355µM,.,.
CC(NC(=O)c1ccc(C(C)(C)C)cc1)C(=O)O (stereo unspecified),-,-,-,-,-,-
CC1Cc2ccccc2N1C(=O)COC(=O)c1ccc(Br)o1 (stereo unspecified),.,-,.,-,.,.
CN(c1ccccc1C(=O)O)S(=O)(=O)c1ccc2[nH]c(=O)oc2c1,-,.,.,.,.,.
O=C(NCC1CCCO1)C(c1cccs1)N(Cc1cccs1)C(=O)Cn1nnc(-c2cccs2)n1 (stereo unspecified),?,-,-,8.9µM,-,-
COC(=O)c1ccc2c(=O)n(CCN3CCOCC3)c(=S)[nH]c2c1,-,-,-100,4µM,-,-
COc1ccc(NS(=O)(=O)c2ccc(C(=O)N3CCN(Cc4ccccc4)CC3)cc2)cc1,.,-,.,3.2µM,.,.
O=C(Cn1cnnn1)Nc1ccccc1Cc1ccccc1,-,-,-100,-,-,-
SMILES,IMPase inh,IMPase Li cell,PNC inhibitor,ALDH1A1 inh,HPGD inh,ALOX12 inhib
O=S(=O)(NCC(O)COCc1ccco1)c1cccs1 (stereo unspecified),-,-,?,7.94µM,-,-
FC(F)(F)c1cc(CN2CCC3(CCNCC3)CC2)cc(C(F)(F)F)c1,.,-,.,-,-,-
CCCCCCC1Cc2cc(OC)c(OC)cc2C(C(C(=O)OCC)C(=O)OCC)O1 (stereo unspecified),.,.,.,-[13.5 µM],.,.
Cc1ccc(NS(=O)(=O)c2ccc(C(=O)N3CCCN(C)CC3)cc2)cc1,-,-,-100,-,-,-
O=C(COc1ccccc1[N+](=O)[O-])N/N=C/c1cccs1,.,-,-96.0,-,-,-
O=c1c2cn[nH]c2[nH]c(=S)n1-c1ccccc1,-,-,?,?,28µM,-
CCOc1cccc(C(=O)Nc2c(C(=O)c3ccc(OC)cc3)oc3ccccc23)c1,-,.,.,.,.,.
CCC(CC)C(=O)Nc1cccc(C(=O)NCc2ccco2)c1,-,-,-115,-,-,-
CC(C)(C)C(=O)OCOP(=O)(OCOC(=O)C(C)(C)C)C(C)(Oc1ccc(O)cc1)P(=O)(OCOC(=O)C(C)(C)C)OCOC(=O)C(C)(C)C,.,-,.,?,-,-[0.00818 µM]
CCOC(=O)N1CCN(C(=O)C2CCCN(Cc3nc(-c4ccc(Cl)cc4)oc3C)C2)CC1 (stereo unspecified),-,-,-100,?,-,-
O=C(c1ccncc1)N1CCC[C@@]2(CCN(c3ccccc3)C2)C1,.,-,.,?,-,-
CCC1OC(=O)C(C)[C@@H](O[C@H]2C[C@@](C)(OC)C(O)C(C)O2)C(C)[C@@H](O[C@@H]2OC(C)CC(N(C)C)C2O)[C@@](C)(O)CC(C)CN(C)C(C)C(O)[C@]1(C)O (stereo partly specified),.,-,.,-,-,-
CCN(Cc1ccccc1)C(=O)C1CCC(CNc2c(N3CCOCC3)c(=O)c2=O)CC1 (stereo unspecified),-,-,-,-,25µM,-
CCOc1ccc(C(=O)N(c2ccccn2)C2CCCCC2)cc1,.,-,.,-,.,.
O=C(C1CCCCC1)N(CCN1CCN(c2ccccc2CO)CC1)c1ccccn1,.,-,.,-,.,.
CS(=O)(=O)c1ccc(CNC(=O)[C@@H]2C[C@H]2[C@@H](NP(=O)(c2ccccc2)c2ccccc2)c2ccccc2)cc1,.,-,.,-,-,-
COc1ccc(Cl)cc1-c1n[nH]c(=S)n1C1CCCCC1,-,-,-,-,10µM,-
COC(=O)[C@@]1(Cc2ccc(OC)cc2)[C@H]2c3cc(C(=O)N(C)C)n(Cc4ccc(OC)c(OC)c4)c3C[C@H]2CN1C(=O)c1ccccc1,.,-,.,-,-,-
COc1cc(NS(=O)(=O)c2ccc(NC(=S)NC(=O)c3sc4ccccc4c3Cl)cc2)ncn1,?,-,?,22µM,-,-
C=CCNC(=S)NNC(=O)C(CCCC)CC(C)O (stereo unspecified),-,-,?,-,-,-
Cc1c(Cl)cccc1NC(=S)NCc1ccccc1Cl,.,-,-,-,22µM,10µM
CC(C)C[C@@H]1NC(=O)[C@H](C(C)C)NC(=O)c2cc([N+](=O)[O-])cc(I)c2NCC[C@@H](C(N)=O)NC1=O,.,-,-,28.2µM,-,-
[N-]=[N+]=Nc1ccc(C(=O)CSC[C@@H](NC(=O)CC[C@@H](N)C(=O)O)C(=O)NCC(=O)O)cc1,-,.,.,.,.,-
COc1ccccc1-n1c(C)cc(/C=C2/C(=N)N3C(=NC2=O)SN=C3S(C)(=O)=O)c1C,.,-,.,?,.,.
COc1ccc(CN2CCN(CC(O)Cn3c4ccccc4c4ccccc43)CC2)cc1 (stereo unspecified),.,-,-102,-,-,-
CCOC(=O)CCNC(=O)c1ccccc1Br,-,-,-,-,17.8µM,-
CC(C)CCC[C@@H](C)[C@H]1CC[C@H]2[C@@H]3CC=C4C[C@@H](O)CC[C@]4(C)[C@H]3CC[C@]12C,.,-,.,-,-,-[0.00818 µM]
